The source of these data is PubChem BioAssay (Tox21).

Inconclusive results are not listed. Entries that show only a call come without a potency. Unmarked numbers belong to inactive results. Active and inactive are the calls of the source. Calls come from the whole dose curve.

The first assay can be described thus: p53 small molecule agonists, cell-based qHTS assay with rat liver microsomes (AID 1963578). The settings on record: HCT-116 p53RE-bla, beta-lactamase ratio, 16 h; series mostly up to 66 µM. The procedure, abridged:
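Fluorescence from a beta-lactamase reporter under a p53 response element was measured after cells had been incubated 16 h at 37 C with test compound and rat liver microsomes plus NADPH (0.5 mg/mL final each).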
With `O=Cc1cccc([N+](=O)[O-])c1`, the Potency entry is “inactive”.

On to `CC(COCCO)OCCO` (configuration not stated), for which the Potency entry is “inactive”.

As to `NC(=O)N[C@@H](CCC(=O)O)C(=O)O`, the Potency result is “inactive”.

As for `COc1ccc2cc(C=O)ccc2c1`, the Potency result was “inactive”.

Take `CC(O)CCCCn1c(=O)c2c(ncn2C)n(C)c1=O` (configuration not stated): the Potency result is “inactive”.

In the case of `NC(=O)CCCCC(N)=O`, the Potency result was “inactive”.

Take `NCC1CCCC(CN)C1` (configuration not stated): the Potency result was “inactive”.

Turning to `CC(=O)CC(=O)Nc1ccc2[nH]c(=O)[nH]c2c1`, the Potency result is “inactive”.

For the compound `Oc1ccc(O)c2c(O)cccc12`, the Potency entry is “inactive”.

As to `CCCOC(C)=O`, the Potency result was “inactive”.

Regarding `CCCCCCCCCCCC[N+](C)(C)CCCS(=O)(=O)[O-]`, the Potency entry is “inactive”.

Regarding `CC(C)=C1CC[C@@H](C)CC1=O`, the Potency entry was “inactive”.

For the compound `O=C(O)c1ccc([N+](=O)[O-])cc1`, the Potency result was “inactive”.

Consider `C=CCCCCCCCCC(=O)OCCCC`, for which the Potency entry is “inactive”.

`CC(=O)NCCO`: the Potency result was “inactive”.

For `NNC(=O)c1cccc(C(=O)NN)c1`, the Potency result is “inactive”.

On to `O=C(C(=O)c1ccco1)c1ccco1`, for which the Potency result was “inactive”.

For `COc1ccc(Cl)cc1C`, the Potency entry is “inactive”.

For the compound `Nc1ncnc2c1ncn2Cc1c(F)cccc1Cl`, the Potency entry is “inactive”.

Consider `NC(=S)Nc1cccc2ccccc12`, for which the activation is 0.459% [at 5.99 µM].

Consider `NCCOCCN`, for which the Potency result is “inactive”.

For `O=C1OC(CN2CCOCC2)CN1/N=C/c1ccc([N+](=O)[O-])o1` (configuration not stated), the Potency entry is “inactive”.

For the compound `N[C@H]1C(O)O[C@H](CO)[C@@H](O)[C@@H]1O` (some centres not stated), the Potency entry is “inactive”.

`C=C(C)[C@H]1CC=C(C)CC1`: the Potency entry is “inactive”.

In the case of `CC1=CC[C@@H](C(C)(C)O)CC1`, the Potency entry was “inactive”.

Consider `CCCCCCCCCCCCCCC(=O)O`, for which the Potency result is “inactive”.

Turning to `CC(COC(=O)c1ccccc1)OC(=O)c1ccccc1` (configuration not stated), the Potency entry is “inactive”.

Consider `F[Si-2](F)(F)(F)(F)F`, for which the Potency result was “inactive”.

For `NNS(=O)(=O)c1ccc(Oc2ccc(S(=O)(=O)NN)cc2)cc1`, the Potency entry was “inactive”.

Take `O=C(O)CONC(=O)c1ccccc1`: the Potency result is “inactive”.

Consider `OCC1CC2CC1C1CCC(CO)C21` (configuration not stated), for which the Potency entry was “inactive”.

In the case of `O=C1CCC(=O)N1`, the Potency result was “inactive”.

For the compound `CCC(=O)OC/C=C(\C)CCC=C(C)C`, the Potency result was “inactive”.

Take `CC(O)CNCC(C)O` (configuration not stated): the Potency result is “inactive”.

For `OCc1ccccc1O`, the Potency result is “inactive”.

As to `CCOC(=O)c1cccc(N)c1`, the Potency result was “inactive”.

On to `CNCCO`, for which the Potency result was “inactive”.

For the compound `N#CCN(CC#N)CCN(CC#N)CC#N`, the Potency result is “inactive”.

Turning to `CCCOCCOCCOCCO`, the Potency result is “inactive”.

A short description of a further assay: p53 small molecule agonists, cell-based qHTS assay with human liver microsomes: qHTS cell viability counter screen (AID 1963579). Note: nearly all actives have a fitted effect of over 45% in size. The settings on record: p53RE-bla HCT-116 viability, ATP luminescence, 16 h, HLM; series mostly up to 66 µM. The procedure, abridged: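 Seed p53RE-bla cells at 4,000 per well; incubate 5 h at 37 C; add compound, human liver microsomes and NADPH; incubate 16 h at 37 C; add CellTiter-Glo; after 30 min at room temperature, read luminescence.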
Regarding `O=Cc1cccc([N+](=O)[O-])c1`, the Potency result is “inactive”.

As for `CC(COCCO)OCCO` (configuration not stated), the Potency entry is “inactive”.

For the compound `NC(=O)N[C@@H](CCC(=O)O)C(=O)O`, the Potency entry was “inactive”.

With `COc1ccc2cc(C=O)ccc2c1`, the Potency entry is “inactive”.

As for `CC(O)CCCCn1c(=O)c2c(ncn2C)n(C)c1=O` (configuration not stated), the Potency result is “inactive”.

As for `NC(=O)CCCCC(N)=O`, the Potency entry is “inactive”.

As to `NCC1CCCC(CN)C1` (configuration not stated), the Potency result was “inactive”.

For `CC(=O)CC(=O)Nc1ccc2[nH]c(=O)[nH]c2c1`, the Potency entry is “inactive”.

As to `Oc1ccc(O)c2c(O)cccc12`, the Potency result is “inactive”.

Consider `CCCOC(C)=O`, for which the Potency entry was “inactive”.

For `CCCCCCCCCCCC[N+](C)(C)CCCS(=O)(=O)[O-]`, the Potency result is “inactive”.

In the case of `CC(C)=C1CC[C@@H](C)CC1=O`, the Potency entry was “inactive”.

Turning to `O=C(O)c1ccc([N+](=O)[O-])cc1`, the Potency result is “inactive”.

On to `C=CCCCCCCCCC(=O)OCCCC`, for which the Potency entry is “inactive”.

`CC(=O)NCCO`: the Potency entry was “inactive”.

Consider `NNC(=O)c1cccc(C(=O)NN)c1`, for which the Potency entry was “inactive”.

With `O=C(C(=O)c1ccco1)c1ccco1`, the Potency result was “inactive”.

As for `COc1ccc(Cl)cc1C`, the Potency result was “inactive”.

Regarding `Nc1ncnc2c1ncn2Cc1c(F)cccc1Cl`, the Potency result is “inactive”.

In the case of `NC(=S)Nc1cccc2ccccc12`, the activity change, negative = cytotoxicity is 3.12% [at 5.99 µM].

Regarding `NCCOCCN`, the Potency entry is “inactive”.

For the compound `O=C1OC(CN2CCOCC2)CN1/N=C/c1ccc([N+](=O)[O-])o1` (configuration not stated), the Potency entry was “inactive”.

On to `N[C@H]1C(O)O[C@H](CO)[C@@H](O)[C@@H]1O` (some centres not stated), for which the Potency result is “inactive”.

As for `C=C(C)[C@H]1CC=C(C)CC1`, the Potency entry was “inactive”.

For `CC1=CC[C@@H](C(C)(C)O)CC1`, the Potency entry is “inactive”.

On to `CCCCCCCCCCCCCCC(=O)O`, for which the Potency result is “inactive”.

For the compound `CC(COC(=O)c1ccccc1)OC(=O)c1ccccc1` (configuration not stated), the Potency entry is “inactive”.

As for `F[Si-2](F)(F)(F)(F)F`, the Potency result was “inactive”.

For the compound `NNS(=O)(=O)c1ccc(Oc2ccc(S(=O)(=O)NN)cc2)cc1`, the Potency entry was “inactive”.

With `O=C(O)CONC(=O)c1ccccc1`, the Potency result was “inactive”.

With `OCC1CC2CC1C1CCC(CO)C21` (configuration not stated), the Potency result is “inactive”.

On to `O=C1CCC(=O)N1`, for which the Potency result is “inactive”.

As to `CCC(=O)OC/C=C(\C)CCC=C(C)C`, the Potency result was “inactive”.

With `CC(O)CNCC(C)O` (configuration not stated), the Potency result was “inactive”.

For the compound `OCc1ccccc1O`, the Potency entry was “inactive”.

Turning to `CCOC(=O)c1cccc(N)c1`, the Potency result was “inactive”.

For `CNCCO`, the Potency result is “inactive”.

`N#CCN(CC#N)CCN(CC#N)CC#N`: the Potency entry is “inactive”.

As to `CCCOCCOCCOCCO`, the Potency entry is “inactive”.

The nature of another assay: p53 small molecule agonists, cell-based qHTS assay with rat liver microsomes: qHTS cell viability counter screen (AID 1963580). Note: nearly all actives have a fitted effect of over 45% in size. The settings on record: p53RE-bla HCT-116 + rat microsomes, ATP viability, 16 h; series mostly up to 66 µM. The procedure, abridged:
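In HCT-116 cells carrying a p53 response element-bla reporter, compounds were metabolically activated in situ by rat liver microsomes with NADPH over 16 h. Cell ATP content then served as the cytotoxicity measure.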
On to `O=Cc1cccc([N+](=O)[O-])c1`, for which the Potency result is “inactive”.

Regarding `CC(COCCO)OCCO` (configuration not stated), the Potency entry is “inactive”.

On to `NC(=O)N[C@@H](CCC(=O)O)C(=O)O`, for which the Potency entry is “inactive”.

For the compound `COc1ccc2cc(C=O)ccc2c1`, the Potency entry was “inactive”.

With `CC(O)CCCCn1c(=O)c2c(ncn2C)n(C)c1=O` (configuration not stated), the Potency entry was “inactive”.

As for `NC(=O)CCCCC(N)=O`, the Potency entry is “inactive”.

In the case of `NCC1CCCC(CN)C1` (configuration not stated), the Potency entry was “inactive”.

`CC(=O)CC(=O)Nc1ccc2[nH]c(=O)[nH]c2c1`: the Potency entry is “inactive”.

For `Oc1ccc(O)c2c(O)cccc12`, the Potency result is “inactive”.

Take `CCCOC(C)=O`: the Potency entry was “inactive”.

`CCCCCCCCCCCC[N+](C)(C)CCCS(=O)(=O)[O-]`: the Potency entry is “inactive”.

Regarding `CC(C)=C1CC[C@@H](C)CC1=O`, the Potency entry is “inactive”.

For the compound `O=C(O)c1ccc([N+](=O)[O-])cc1`, the Potency result is “inactive”.

For `C=CCCCCCCCCC(=O)OCCCC`, the Potency result was “inactive”.

With `CC(=O)NCCO`, the Potency result was “inactive”.

Take `NNC(=O)c1cccc(C(=O)NN)c1`: the Potency entry was “inactive”.

As for `O=C(C(=O)c1ccco1)c1ccco1`, the Potency result was “inactive”.

In the case of `COc1ccc(Cl)cc1C`, the Potency result was “inactive”.

As for `Nc1ncnc2c1ncn2Cc1c(F)cccc1Cl`, the Potency entry was “inactive”.

Take `NC(=S)Nc1cccc2ccccc12`: the activity change, negative = cytotoxicity was 8.96% [at 5.99 µM].

As for `NCCOCCN`, the Potency entry is “inactive”.

`O=C1OC(CN2CCOCC2)CN1/N=C/c1ccc([N+](=O)[O-])o1` (configuration not stated): the Potency result is “inactive”.

Turning to `N[C@H]1C(O)O[C@H](CO)[C@@H](O)[C@@H]1O` (some centres not stated), the Potency result is “inactive”.

`C=C(C)[C@H]1CC=C(C)CC1`: the Potency result is “inactive”.

As to `CC1=CC[C@@H](C(C)(C)O)CC1`, the Potency result was “inactive”.

Take `CCCCCCCCCCCCCCC(=O)O`: the Potency entry is “inactive”.

`CC(COC(=O)c1ccccc1)OC(=O)c1ccccc1` (configuration not stated): the Potency result was “inactive”.

Consider `F[Si-2](F)(F)(F)(F)F`, for which the Potency result is “inactive”.

Regarding `NNS(=O)(=O)c1ccc(Oc2ccc(S(=O)(=O)NN)cc2)cc1`, the Potency entry was “inactive”.

For `O=C(O)CONC(=O)c1ccccc1`, the Potency entry was “inactive”.

On to `OCC1CC2CC1C1CCC(CO)C21` (configuration not stated), for which the Potency result is “inactive”.

In the case of `O=C1CCC(=O)N1`, the Potency result is “inactive”.

In the case of `CCC(=O)OC/C=C(\C)CCC=C(C)C`, the Potency entry is “inactive”.

As for `CC(O)CNCC(C)O` (configuration not stated), the Potency result is “inactive”.

For `OCc1ccccc1O`, the Potency result was “inactive”.

Regarding `CCOC(=O)c1cccc(N)c1`, the Potency result is “inactive”.

Consider `CNCCO`, for which the Potency result is “inactive”.

Take `N#CCN(CC#N)CCN(CC#N)CC#N`: the Potency result was “inactive”.

`CCCOCCOCCOCCO`: the Potency entry was “inactive”.
